{"source": "PubChem BioAssay AID1768", "about": "(National Center for Advancing Translational Sciences (NCATS), 2009)", "note": "The whole screen tested about 270,000 compounds, of which about 620 (0.23%) were called active. Inconclusive results (about 12%) are left out. This excerpt belongs to a sample that is enriched for actives. Unmarked numbers belong to inactive results. Calls come from the whole dose curve; as a rule, active = well fitted inhibition curve with a large enough effect in the polarisation, with a control signal flat (not every such curve was filed as active); inconclusive = small, poorly fitted or top-dose-only effect, or effect the other way, or a change in a side signal; inactive = no such curve, though single readings can be large or run the other way; the % refers to the polarisation. Potency is the fitted concentration of half-maximal effect.", "data": [{"molecular_target": "Menin (Homo sapiens) (UniProt O00255)", "sequence (O00255 whole entry, looked up)": "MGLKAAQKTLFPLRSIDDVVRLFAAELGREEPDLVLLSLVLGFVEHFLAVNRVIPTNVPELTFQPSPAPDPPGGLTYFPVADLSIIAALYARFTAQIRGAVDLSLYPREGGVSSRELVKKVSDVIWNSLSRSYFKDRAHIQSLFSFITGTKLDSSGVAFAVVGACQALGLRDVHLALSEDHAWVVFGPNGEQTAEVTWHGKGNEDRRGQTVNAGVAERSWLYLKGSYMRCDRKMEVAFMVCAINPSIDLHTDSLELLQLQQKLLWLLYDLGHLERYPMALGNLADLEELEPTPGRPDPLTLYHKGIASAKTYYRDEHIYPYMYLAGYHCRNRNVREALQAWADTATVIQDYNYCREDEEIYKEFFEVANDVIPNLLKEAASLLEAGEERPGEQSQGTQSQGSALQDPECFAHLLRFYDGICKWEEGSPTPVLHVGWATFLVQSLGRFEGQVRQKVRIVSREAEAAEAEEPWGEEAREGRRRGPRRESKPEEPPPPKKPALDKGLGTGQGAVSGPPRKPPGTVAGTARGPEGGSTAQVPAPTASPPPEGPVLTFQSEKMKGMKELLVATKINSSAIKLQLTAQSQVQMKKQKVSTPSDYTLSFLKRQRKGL", "experiment": "qHTS Assay for Inhibitors Targeting the Menin-MLL Interaction in MLL Related Leukemias: Competition With Texas Red Labeled MLL-derived Mutant Peptide; for FP activity change, negative = inhibition: % of control where 0% means no effect", "conditions": "fluorescence polarization; series mostly up to 61.6 µM; FP activity change, negative = inhibition: at the top concentration", "from_the_text": "qHTS Assay for Inhibitors Targeting the Menin-MLL Interaction in MLL Related Leukemias NIH Chemical Genomics Center [NCGC] NIH Molecular Libraries Probe Centers Network [MLPCN] MLPCN Grant: MH084875-01A1 Assay Submitter (PI): Jolanta Grembecka, Tomasz Cierpicki, University of Virginia Translocations of the MLL (Mixed Lineage Leukemia) gene are frequently found in human leukemias affecting both children and adults. Fusion of MLL to one of more than 60 genes results in generation of oncogenic proteins upregulating Hox genes, which are vital to blood cell development. Patients harboring fusion of the MLL gene suffer from aggressive leukemias and respond poorly to available therapies. All of the oncogenic fusion proteins have a preserved N-terminal fragment of MLL that has been identified to interact with menin. It has been recently discovered that association with menin is critical to the leukemogenic activity of the MLL fusion oncoproteins. Selective targeting of the menin-MLL interaction could provide an attractive therapeutic approach to develop novel drugs for MLL-related leukemias. Small molecules blocking the menin-MLL interaction should reverse the oncogenic potential of MLL fusion proteins. We have developed and optimized a fluorescence polarization-based assay for the identification of Menin-MLL inhibitors. The assay was run employing two different MLL-derived peptides. The present assay uses a 12 amino acid peptide labeled with fluorescein at its N-terminus. This peptide consists of the menin high affinity binding motif from MLL and is potently bound by menin. Another peptide with a mutated sequence, labeled with Texas Red, was used in parallel as a less stringent screen for inhibitors.\nThe Menin protein, the MLL-wild type (w.t.) derived peptide (N-terminal 12 amino acids), the MLL-derived peptide labeled with Texas Red and the MLL-w.t. peptide labeled with Fluorescein were kindly supplied by laboratory of Dr. Jolanta Grembecka, University of Virginia. All protein and peptide solutions were stored in single use aliquots at -80C. The Eu3+ Cyrptate-conjugated mouse monoclonal antibody anti-6 Histidine (Eu3+-AB) and the Streptavidin-XL665 conjugate (XL665) were purchased from Cisbio International (Bedford, MA). All antibody and XL665 conjugate solution stocks were stored in single use aliquots at -20C. The Buffer components for all assays were purchased from Sigma-Aldrich (St. Louis, MO) and Invitrogen (Carlsbad, CA). FP Assay Reagents: 1. FP reaction buffer: 50 mM Tris-HCl pH 7.5, 50 mM NaCl, 1mM DTT. Before use, 0.05% BSA is added. 2. Menin protein, MLL-w.t. labeled with fluorescein, MLL-mutant peptide labeled with texas red. Stored in singe use aliquots at -80C. 3. MLL-w.t. unlabeled peptide as positive control: 10 uM final in FP buffer. FP Assay Procedure: 1. Prepare Menin at 200 nM, MLL-w.t.-fluorescein at 25 nM, and MLL-mutant-texas red at 50 nM mixture in FP buffer. 2. Prepare Menin at 200 nM, MLL-w.t.-fluorescein at 25 nM, MLL-mutant-texas red at 50 nM, and 10 uM MLL-w.t. unlabeled mixture in FP buffer. 3. Prepare MLL-w.t.-fluorescein at 25 nM and MLL-mutant-texas red at 50 nM mixture in FP buffer. 3. Dispense 4 ul per well of reagent in step 1 in columns 2, 4 - 48 in a black 1536 well plate, dispense 4 ul per well of reagents from steps 2 and 3 in columns 1 and 3 respectively. Incubate plate at ambient for 15 minutes. 4. Transfer 23 nl per well of compound to plate and incubate at ambient for 1 hr. 5. Read fluorescence polarization for each label using the PerkinElmer Envision. Envision protocol for fluorescein: FITC FP Dual Enh Mirror, Excitation filter 480, Emission filter (1) P-pol 535, Emission filter (2) S-pol 535 Envision protocol for texas red: FP Dual Enh Mirror, Excitation filter 555, Emission filter (1) P-pol 632, Emission filter (2) S-pol 632", "units": {"FP activity change, negative = inhibition": "%"}, "values": [{"compound": "COCCNC(=S)N(CCc1c(C)[nH]c2ccc(C)cc12)Cc1cccnc1", "FP activity change, negative = inhibition": 7.33}, {"compound": "CCn1cc(CN2CCN(CC(C)(C)C)C(CCO)C2)c2ccccc21", "note": "(centres undefined)", "FP activity change, negative = inhibition": 1.44}, {"compound": "CCN(CC)/[N+]([O-])=N/Oc1cc(O/[N+]([O-])=N/N2CCCC2CO)c([N+](=O)[O-])cc1[N+](=O)[O-]", "note": "(centres undefined)", "FP activity change, negative = inhibition": 0.381}, {"compound": "Cc1cccc(S(=O)(=O)N2CN(CC3CCCO3)c3nc4ccccc4nc32)c1", "note": "(centres undefined)", "FP activity change, negative = inhibition": 20.6}, {"compound": "COc1ccc(CNc2ncnc3ccc(-c4cccnc4)cc23)c(OC)c1", "FP activity change, negative = inhibition": -6.79}, {"compound": "Cc1ccc(CNC(=O)C2(C(F)(F)F)C/C(=C\\CCO)CCCO2)o1", "note": "(centres undefined)", "FP activity change, negative = inhibition": 2.61}, {"compound": "COC(=O)c1sc(=S)n(-c2ccccc2)c1N", "FP activity change, negative = inhibition": 4.57}, {"compound": "Cc1ccccc1CN1CCC(C(=O)Nc2ccc(Oc3cccnc3)cc2)CC1", "FP activity change, negative = inhibition": -9.01}, {"compound": "Cc1c(C)c2c(OCC(=O)NCCCO)cc3c(c2oc1=O)CCC(C)(C)O3", "FP activity change, negative = inhibition": -20.7}, {"compound": "COC(=O)c1ccc(CN2C(=O)NC(c3ccccc3)(c3ccccc3)C2=O)o1", "FP activity change, negative = inhibition": -16.5}, {"compound": "c1ccc(Cc2ccc(OCCn3ccnc3)cc2)cc1", "FP activity change, negative = inhibition": -10.6}, {"compound": "c1cnc(Nc2nc(-c3ccc4ccccc4c3)cs2)nc1", "Potency": "17.8 µM (active)"}, {"compound": "CC(C)CNS(=O)(=O)c1ccc(CCC(=O)NCc2ccc(Cl)cc2)cc1", "FP activity change, negative = inhibition": -21.7}, {"compound": "CN(Cc1ccccc1)C(=O)C1CCCN(c2ncnc3c2nc2n3CCCCC2)C1", "note": "(centres undefined)", "FP activity change, negative = inhibition": -7.48}, {"compound": "Cc1ccc(S(=O)(=O)c2nc(-c3cccs3)oc2NCc2cccnc2)cc1", "FP activity change, negative = inhibition": 7.57}, {"compound": "NS(=O)(=O)c1ccc(CNC(=O)c2cccc(Oc3ccccc3)c2)cc1", "FP activity change, negative = inhibition": -21.7}, {"compound": "O=C(NNC(=O)c1cc2c(s1)CCCC2)c1ccccc1", "FP activity change, negative = inhibition": 2.97}, {"compound": "CC(C)C[C@H]1CN=C(Nc2ccccc2)N1CC1CCCCC1", "FP activity change, negative = inhibition": -13.1}, {"compound": "COCCNC(=O)COc1ccc(N(C)S(=O)(=O)c2ccc3ccccc3c2)cc1", "FP activity change, negative = inhibition": 0.697}, {"compound": "Cc1ccc(C(=O)NC23CC4CC(CC(C4)C2)C3)c(Cl)c1", "FP activity change, negative = inhibition": -16.7}, {"compound": "CN(C)c1ccc(N/C=C/C(=O)C(F)(F)F)cc1", "Potency": "28.2 µM (active)"}, {"compound": "CCOc1cc(-c2cc(-c3ccc(NC(C)=O)cc3)nc(N)c2C#N)ccc1O", "FP activity change, negative = inhibition": 19.5}, {"compound": "CC(C)c1ccc(NC(=O)C2CCCN(S(=O)(=O)c3cccnc3)C2)cc1", "note": "(centres undefined)", "FP activity change, negative = inhibition": -12.3}, {"compound": "CC(=O)N1CCOc2ccc(S(=O)(=O)N3CCN(c4cccc(C(F)(F)F)c4)CC3)cc21", "FP activity change, negative = inhibition": 14.8}, {"compound": "COc1ccc(N2CCN(S(=O)(=O)CCNC(=O)C34CC5CC(CC(C5)C3)C4)CC2)cc1", "FP activity change, negative = inhibition": -25}, {"compound": "CCOc1ccc(N(CC(=O)NCCc2ccc(F)cc2)S(=O)(=O)c2ccccc2)cc1", "FP activity change, negative = inhibition": -2.73}, {"compound": "CCOC(=O)[C@H]1[C@H]2COc3cc(OC)ccc3[C@@H]2N2C(=O)N(c3ccc(Br)cc3)C(=O)[C@@]12C", "FP activity change, negative = inhibition": 2.14}, {"compound": "CCCCC(C(=O)NC(C)(C)C)N(Cc1ccccc1)C(=O)c1snc(C(N)=O)c1N", "note": "(centres undefined)", "FP activity change, negative = inhibition": -3.07}, {"compound": "COCCNc1ncnc2ccc(-c3cccnc3)cc12", "Potency": "31.6 µM (active)"}, {"compound": "C=CCn1c(C23CC4CC(CC(C4)C2)C3)n[nH]c1=S", "FP activity change, negative = inhibition": -20.5}, {"compound": "CCc1ccc(C(CNc2nc(C(F)(F)F)nc3ccccc23)N(C)C)cc1", "note": "(centres undefined)", "FP activity change, negative = inhibition": -1.15}, {"compound": "Cc1ccccc1Nc1nc(-c2cccnc2)cs1", "FP activity change, negative = inhibition": 0.491}, {"compound": "O=c1[nH]n(-c2ccc([N+](=O)[O-])cc2)c(=O)c2ccccc12", "Potency": "31.6 µM (active)"}, {"compound": "CCCNC(=O)CCc1c(C)nc2c(c(C)nn2-c2ccc(C)cc2)c1C", "FP activity change, negative = inhibition": 11.6}, {"compound": "Cn1nccc1C(=O)N1CCCC(C(=O)c2ccc(Oc3ccccc3)cc2)C1", "note": "(centres undefined)", "FP activity change, negative = inhibition": -18.8}, {"compound": "COc1ccc(CN2CCCC(N3CCc4ccccc4C3)C2)c(O)c1", "note": "(centres undefined)", "FP activity change, negative = inhibition": -18.7}, {"compound": "COC(=O)c1cc(S(=O)(=O)NCC2CCN(Cc3ccc(Cl)cc3)CC2)cn1C", "FP activity change, negative = inhibition": -0.368}, {"compound": "CCN1C(=S)N[C@@H](c2cccc(C(F)(F)F)c2)C(C(=O)OC)=C1C", "FP activity change, negative = inhibition": -22.2}, {"compound": "Cc1ccc(OCC(=O)Nc2ccc(N3CCN(C(=O)c4ccco4)CC3)cc2)c(C)c1", "FP activity change, negative = inhibition": -25.9}, {"compound": "COc1ccc(C)cc1Nc1n[n+](-c2ccccc2)c(-c2cccc(Cl)c2Cl)s1", "FP activity change, negative = inhibition": -9.19}, {"compound": "O=C(NCC1CC1)C1(C(F)(F)F)C/C(=C\\CCO)CCCO1", "note": "(centres undefined)", "FP activity change, negative = inhibition": -11.6}, {"compound": "Cc1ccc(O)c(CNc2nc3ccccc3[nH]2)c1", "FP activity change, negative = inhibition": 4.64}, {"compound": "CCN(C(=O)C1CCCN(c2nc(-c3ccc(OC)cc3)no2)C1)c1ccc(OC)cc1", "note": "(centres undefined)", "FP activity change, negative = inhibition": -7.46}, {"compound": "Cc1ccc(/C=C2/SC(=S)N(CCC(=O)NCCCN3CCOCC3)C2=O)cc1", "FP activity change, negative = inhibition": -14.8}, {"compound": "Cc1ccc(CNC(=O)C2CCCN2S(=O)(=O)c2ccc3c(c2)C(C)(C)C(=O)N3C)cc1", "note": "(centres undefined)", "FP activity change, negative = inhibition": 2.45}, {"compound": "Cc1cccn2c(=O)c(/C=C3\\SC(=S)N(CC(C)C)C3=O)c(NCCCOC(C)C)nc12", "Potency": "28.2 µM (active)"}, {"compound": "CCOC(=O)N1CC=C2C(C#N)=C(N)C(C#N)(C#N)[C@H](c3cccs3)[C@H]2C1", "FP activity change, negative = inhibition": 1.03}, {"compound": "CCCNC(=O)c1ccc(N2CCC3(CC2)CC(c2ccc(Cl)cc2)=NO3)c([N+](=O)[O-])c1", "FP activity change, negative = inhibition": -0.331}, {"compound": "CN(C)c1ccnc(Oc2ccc(F)cc2)c1C#N", "FP activity change, negative = inhibition": 9.99}, {"compound": "CC(C)C(C)NC(=O)COc1nc2ccccc2nc1N(C)C1CCCCC1", "note": "(centres undefined)", "FP activity change, negative = inhibition": -8.68}, {"compound": "Cc1nc2ccccc2c(=O)n1Cc1ccc([N+](=O)[O-])cc1", "FP activity change, negative = inhibition": -0.0877}, {"compound": "Cc1ccc(S(=O)(=O)NNC(=O)/C=C/c2cccc(F)c2)cc1", "FP activity change, negative = inhibition": -0.819}, {"compound": "CC(C)CN(Cc1c(O)ccc2c(=O)c(-c3ccccc3)coc12)CC(C)C", "FP activity change, negative = inhibition": 16.6}, {"compound": "COc1cc(CN2CCCC(C(=O)c3ccc(SC)cc3)C2)cc(Cl)c1O", "note": "(centres undefined)", "FP activity change, negative = inhibition": 11.6}, {"compound": "O=C(/C=C/Nc1ccccc1OC(F)(F)F)C(F)(F)F", "FP activity change, negative = inhibition": 5.87}, {"compound": "COc1cc(C(=O)NCc2ccncc2)cc(Br)c1OCc1ccccc1", "FP activity change, negative = inhibition": 51.3}, {"compound": "COc1ccc(CSc2nnnn2-c2ccc(O)cc2)cc1F", "FP activity change, negative = inhibition": 26}, {"compound": "CC1CC(C)CN(CCCNC(=O)c2csc3c2CCCCC3)C1", "note": "(centres undefined)", "FP activity change, negative = inhibition": -13}, {"compound": "COc1ccc(-c2noc(CCCC(=O)NC3CCCC3)n2)cc1OC", "FP activity change, negative = inhibition": -7.12}, {"compound": "COc1ccc(Br)cc1C1C2C=CCC(C)C2C(=O)N1Cc1ccccc1", "note": "(centres undefined)", "FP activity change, negative = inhibition": -15.8}, {"compound": "COc1ccc(NC(=O)c2cc(-c3cc(OC)c(OC)c(OC)c3)nc3ccccc23)c(OC)c1", "FP activity change, negative = inhibition": 13.1}, {"compound": "O=S(=O)(NC1CCCCC1N1CCN(c2ccccc2F)CC1)c1ccccc1", "note": "(centres undefined)", "FP activity change, negative = inhibition": -1.78}, {"compound": "Cc1cc(=O)oc2c(C)c(OC(C)C(=O)NC3CCN(Cc4ccccc4)CC3)ccc12", "note": "(centres undefined)", "FP activity change, negative = inhibition": -2.55}, {"compound": "Cc1ccccc1OCC(=O)Nc1ccc(S(=O)(=O)N2CCOCC2)cc1", "FP activity change, negative = inhibition": 30.5}]}]}
